Test results taken from ChEMBL document CHEMBL1157539, “Thousands of chemical starting points for antimalarial lead identification” (Nature, 2010).

Tested on: Plasmodium falciparum
Test: GSK_TCMDC: Inhibition of Plasmodium falciparum Dd2 in whole red blood cells, using parasite LDH activity as an index of growth. Test compounds present at 2uM
Format: functional

In order of falling Inhibition:
1. Fc1ccc2[nH]c(-c3ccc(-c4ccc(CN5CCCCC5)cc4)cc3)nc2c1.O=C(O)C(F)(F)F  100%
2. COc1ccc2nc(C)cc(N/N=C/C=C/c3ccccc3)c2c1  100%
3. CCCN(CCC)C(C)CCC(C)Nc1c2ccc(Cl)cc2nc2ccc(OC)cc12.Cl (stereo not given)  99%
4. CN1CCN(c2ccnc3ccc(NC(=O)Nc4ccc(-c5ccncc5)c(C(F)(F)F)c4)cc23)CC1  99%
5. C=C[C@]1(C)C[C@@H](OC(=O)NC(=O)CCCS(=O)(=O)c2nnc(C)s2)[C@]2(C)[C@H](C)CC[C@]3(CCC(=O)[C@H]32)[C@@H](C)[C@@H]1O  97%
6. CC(C)Cn1cc(C2CCN(CCN3CCC(CNC(=O)c4ccc(NC(=O)c5cc(Cl)cc(Cl)c5)cc4)CC3)CC2)c2ccccc21  96%
7. CC(C)(C)OC(=O)NCC(=O)N(Cc1ccccc1)Cc1ccccc1  93%
8. CCCCC(=O)NC(c1cccs1)c1cc(Cl)c2cccnc2c1O (stereo not given)  90%
9. CCOc1ccccc1C(=O)Nc1cccc(-c2nc3ncccn3c2C)c1  88%
10. CN1CCN(CCCN(Cc2cccc(-c3cccc(CNCCc4ccccc4)c3)c2)C(=O)Nc2ccccc2)CC1.O=C(O)C(F)(F)F  82%
11. COc1cc(Nc2nccc(N3CCC(NC(=O)Nc4ccc5c(c4)OCO5)C3)n2)cc(OC)c1OC (stereo not given)  74%
12. CC[C@H]1CN(C/C=C/c2ccc(OC)cc2)CC[C@H]1CCCc1ccnc2ccc(O)cc12  72%
13. COc1ccc(-c2ccc(NC(=O)c3cccc(C#N)c3)cc2)cc1CN1CCN(C)CC1.O=C(O)C(F)(F)F  59%
14. Cc1cc(NC(=O)Nc2ccc3sccc3c2)c2ccccc2n1  57%
15. Cc1nn(-c2ccnc3cc(Cl)ccc23)c(C)c1C(=O)NCc1cc(Cl)cc(Cl)c1  53%
16. COc1ccc(-c2cc(C(=O)N3CCc4ccccc43)c3ccccc3n2)cc1OC  48%
17. Cc1cnc(C(=O)Nc2cccc(-c3cccc(-c4nc5cccc(C)c5[nH]4)c3)c2)cn1  45%
18. Cl.N=c1c2c(n(Cc3ccccc3)c3c1CCC3)CCCC2  39%
19. O=C(Nc1cccc(-c2ccc(-c3nc4ccccc4[nH]3)cc2)c1)Nc1ccc(F)c(F)c1F  38%
20. CCCNCc1ccc(-c2ccc(CN(CCOC)C(=O)CCc3ccc(OC)cc3)cc2)nc1.O=C(O)C(F)(F)F  29%
21. CN1CCCN(Cc2ccc(-c3ccc(NC(=O)c4ccc(C#N)cc4)cc3)cc2)CC1.O=C(O)C(F)(F)F  28%
22. Cc1cccc2nc(-c3cccc(-c4ccc(NC(=O)c5ccc(=O)[nH]n5)cc4)c3)[nH]c12  27%
23. Cc1cc(OCCCN2CCC(NS(=O)(=O)c3ccc(C(F)(F)F)cc3)CC2)c2ccccc2n1  24%
24. c1ccc(N2CCN(c3cc(-c4cccnc4)nc(-c4ccncc4)n3)CC2)nc1  22%
25. COc1ccccc1C(=O)Nc1ccc(Nc2nc(C)cc(N3CCOCC3)n2)cc1  22%
26. O=C(/C=C/c1ccc(Cl)c(Cl)c1)NCCCCCN1CCC(CCCNC(=O)Nc2ccc(C(F)(F)F)cc2)CC1  19%
27. O=C(NCCNc1ccnc(NCc2ccc(F)cc2)n1)c1cc2ccccc2s1  17%
28. CCCCCN1CCC(CNS(=O)(=O)c2ccc(C(=O)Nc3cccc(C(F)(F)F)c3)cc2)CC1.O=C(O)C(F)(F)F  13%
29. O=C(Nc1ccc(Cl)cc1)Nc1cccc(CCNCc2ccccc2)c1.O=C(O)C(F)(F)F  12%
30. N#Cc1cccc(NC(=O)Nc2ccc3c(c2)CN(Cc2c[nH]c4ncccc24)C3)c1  12%
31. Cl.N=c1n(CCN2CCCC2)c2ccccc2n1CC(O)c1ccc(Cl)c(Cl)c1 (stereo not given)  6%
32. O=C(C=Cc1ccc(Cl)c(Cl)c1)NCCCCCN1CCCC(CCCNC(=O)C2CC2c2ccccc2)C1 (stereo not given)  5%
33. CN1CCc2cc(O)c(NS(=O)(=O)c3ccc(-c4ccc(Cl)cc4)cc3)cc2CC1.Cl  3%
34. Cc1cc(-c2cccc(CNCCc3ccc(Cl)cc3)c2)cnc1N.Cl  3%
35. Br.Oc1ccc(CCNCCCCCCNCCc2ccc(Cl)c(Cl)c2)cc1O  2%
36. CCOC(=O)c1ccc(NC(=O)N[C@@H](Cc2ccccc2)C(=O)NC2CCN(Cc3ccc(O)cc3)C2)cc1 (stereo not given in full)  2%
37. CCCC[C@@H](C(=O)NCc1ccccc1C(F)(F)F)N1C(=O)CCC1C(=O)Nc1ccc([N+](=O)[O-])cc1 (stereo not given in full)  2%
38. O=C(Nc1cc(Cl)ccc1Cl)N[C@H]1CCN(CCCCCNC(=O)C2CC2c2ccc(Cl)c(Cl)c2)C1 (stereo not given in full)  1%
39. CCCOc1cc(Cc2cnc(N)nc2N)cc(OC)c1OC  1%
40. COc1cc(Cc2cnc(N)nc2N)cc(OCCNC(=O)OCc2ccccc2)c1OC  0%
